The record followed here is PubChem BioAssay (EPA / NIEHS).

Broadly, the AC50 is the concentration at which the activity in the assay is half-maximal.

Active and inactive are the calls of the source. The calls were made as follows: active = hit-call score of the fitted dose curve at least 0.9, where 1 is the maximum; inactive = score below 0.9.

Assay [1] can be described thus: ATG_GRE_CIS: Attagene CIS-FACTORIAL HepG2 Assay for human Glucocorticoid Response Elements (GRE) (AID 2282947). To be noted: HepG2 GRE cis-reporter, Attagene multiplex mRNA; actives raise or lower the signal. The method, boiled down:
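Multiplexed cis-reporter mRNA induction, HepG2, 24 h post-dose. RT-PCR, FAM-labelled, HpaI-digested amplicons by CE. Bidirectional fit vs DMSO.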

Assay [2] is described as follows: ATG_M_32_CIS: Attagene CIS-FACTORIAL HepG2 Assay for M32 Transcription Factor (Internal Marker) (AID 2282949).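 Also: background control marker of the multiplexed CIS panel rather than a real target.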 To be noted: HepG2 Attagene cis-factorial M32 reporter, mRNA; actives raise or lower the signal. The method, boiled down:
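Using DMSO as baseline, bidirectional curve fits were applied to reporter mRNA signals. These came from transiently transfected HepG2 cells exposed for 24 h, with RNA analysed by RT-PCR, FAM primer extension, HpaI digestion and CE.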

Assay [3] can be described thus: ATG_M_06_CIS: Attagene CIS-FACTORIAL HepG2 Assay for M06 Transcription Factor (Internal Marker) (AID 2282950). To be noted: HepG2 Attagene CIS-FACTORIAL M06 internal marker reporter; actives raise or lower the signal. In a few lines:
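Serves as a background control readout. Transfected HepG2 exposed to compounds for 24 h, then reporter transcripts quantified by fluorescent RT-PCR and capillary electrophoresis. Both directions fitted against DMSO baseline.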

The target in assay [4] is Hypoxia-inducible factor 1-alpha (Homo sapiens) (UniProt Q16665). The assay can be described thus: ATG_HIF1a_CIS: Attagene CIS-FACTORIAL HepG2 Assay for human Hypoxia Inducible Factor 1 (HIF1A) (AID 2282951). To be noted: HepG2 Attagene cis-factorial HIF1a reporter transcription; actives raise or lower the signal. In a few lines:
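Activity is fitted in both directions relative to DMSO. Reporter transcripts are read by RT-PCR, fluorescent primer extension and capillary electrophoresis after 24 h chemical treatment. The cells are HepG2 carrying transiently transfected cis-element-driven reporter units responding to endogenous factors.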

In assay [5] the target is Hepatocyte nuclear factor 6 (Homo sapiens) (UniProt Q9UBC0). The assay can be described thus: ATG_HNF6_CIS: Attagene CIS-FACTORIAL HepG2 Assay for human Hepatocyte Nuclear Factor 6 (HNF6) (AID 2282952). The settings on record: HepG2 Attagene cis-factorial HNF6 reporter transcription; actives raise or lower the signal. The method, boiled down: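 Endogenous transcription factor activity in human HepG2 liver cells was captured through cis-regulated reporter constructs. After 24 h treatment, reporter mRNA was measured by RT-PCR with capillary electrophoresis, and activity was fitted in both directions relative to DMSO.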

Assay [6] has as its target Heat shock factor protein 1 (Homo sapiens) (UniProt Q00613). The experiment in a line: ATG_HSE_CIS: Attagene CIS-FACTORIAL HepG2 Assay for human Heat Shock Transcription Factor 1 (HSE) (AID 2282953). The settings on record: HepG2 HSE cis-reporter, Attagene RNA transcription; actives raise or lower the signal. The method, boiled down: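 Endogenous transcription factor activity in transiently transfected HepG2, read as reporter mRNA by RT-PCR with fluorescent capillary electrophoresis after 24 h. Gain or loss of signal fitted versus DMSO baseline.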

Assay [7] in a line: ATG_MRE_CIS: Attagene CIS-FACTORIAL HepG2 Assay for human Metal Responsive Element (MRE) (AID 2282954). To be noted: HepG2 MRE cis-reporter transcription, Attagene multiplex; actives raise or lower the signal. In a few lines:
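Multiplexed cis-reporter assay in human HepG2 liver cells, 24 h incubation with test chemical. Reporter transcripts measured by RT-PCR and capillary electrophoresis; values from bidirectional curve fitting versus DMSO.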

Assay [8] is described as follows: ATG_PBREM_CIS: Attagene CIS-FACTORIAL HepG2 Assay for human Phenobarbital-responsive Enhancer Module (PBREM) (AID 2282955). To be noted: HepG2 PBREM cis-reporter, Attagene multiplexed transcription; actives raise or lower the signal. The method, boiled down:
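Endogenous transcription factor activity was read from reporter transcripts in transiently transfected human HepG2 liver cells after 24 h dosing. RT-PCR products were fluorescently labelled, HpaI-cut and sized by capillary electrophoresis; activity fitted bidirectionally against DMSO baseline.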

In assay [9] the target is Paired box protein Pax-6 (Homo sapiens) (UniProt P26367). The experiment in a line: ATG_Pax6_CIS: Attagene CIS-FACTORIAL HepG2 Assay for human Paired Box 6 (PAX6) (AID 2282956). To be noted: HepG2 CIS-FACTORIAL PAX6 reporter transcription, RNA readout; actives raise or lower the signal. In a few lines:
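DMSO-referenced bidirectional fits of reporter mRNA fluorescence; HepG2 with transient cis-promoter MRTUs, 24 h post-dose, RT-PCR plus capillary electrophoresis detection.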

The nature of assay [10]: ATG_ISRE_CIS: Attagene CIS-FACTORIAL HepG2 Assay for human Interferon Regulatory Factor 1 (IRF1) binding to an Interferon-Stimulated Response Element (ISRE) (AID 2282948). To be noted: HepG2 ISRE cis-reporter (Attagene), mRNA transcription readout; actives raise or lower the signal. The method, boiled down: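 Uses HepG2 liver cells transfected with cis-regulated reporters and measures mRNA 24 h post-dosing through RT-PCR, primer-extension labelling and capillary electrophoresis, with DMSO as negative control.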

Sequence of Heat shock factor protein 1 (Homo sapiens) (Q00613 whole entry, looked up): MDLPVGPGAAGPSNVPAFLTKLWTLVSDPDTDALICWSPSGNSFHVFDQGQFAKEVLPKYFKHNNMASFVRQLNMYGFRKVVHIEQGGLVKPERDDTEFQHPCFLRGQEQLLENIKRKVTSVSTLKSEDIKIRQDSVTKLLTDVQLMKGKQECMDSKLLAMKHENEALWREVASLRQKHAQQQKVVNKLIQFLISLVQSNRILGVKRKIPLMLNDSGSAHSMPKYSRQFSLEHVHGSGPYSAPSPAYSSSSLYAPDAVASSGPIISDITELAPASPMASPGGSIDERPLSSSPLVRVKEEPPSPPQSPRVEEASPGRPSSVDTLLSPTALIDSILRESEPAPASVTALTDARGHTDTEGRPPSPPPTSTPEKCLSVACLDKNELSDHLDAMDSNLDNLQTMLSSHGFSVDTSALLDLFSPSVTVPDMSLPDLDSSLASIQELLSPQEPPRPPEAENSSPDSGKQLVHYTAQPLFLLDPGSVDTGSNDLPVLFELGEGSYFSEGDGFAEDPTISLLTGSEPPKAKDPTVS
Sequence of Paired box protein Pax-6 (Homo sapiens) (P26367 whole entry, looked up): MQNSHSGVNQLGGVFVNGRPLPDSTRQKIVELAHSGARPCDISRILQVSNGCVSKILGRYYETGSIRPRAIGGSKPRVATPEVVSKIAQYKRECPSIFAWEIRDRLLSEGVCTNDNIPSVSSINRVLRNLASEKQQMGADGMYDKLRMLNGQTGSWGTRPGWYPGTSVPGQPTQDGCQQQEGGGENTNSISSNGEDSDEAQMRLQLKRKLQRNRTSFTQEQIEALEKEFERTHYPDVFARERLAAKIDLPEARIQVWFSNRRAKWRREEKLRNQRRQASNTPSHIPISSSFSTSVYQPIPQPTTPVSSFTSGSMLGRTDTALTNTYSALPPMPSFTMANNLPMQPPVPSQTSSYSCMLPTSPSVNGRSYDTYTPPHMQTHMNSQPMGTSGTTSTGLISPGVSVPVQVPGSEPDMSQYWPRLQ
Sequence of Hypoxia-inducible factor 1-alpha (Homo sapiens) (Q16665 whole entry, looked up): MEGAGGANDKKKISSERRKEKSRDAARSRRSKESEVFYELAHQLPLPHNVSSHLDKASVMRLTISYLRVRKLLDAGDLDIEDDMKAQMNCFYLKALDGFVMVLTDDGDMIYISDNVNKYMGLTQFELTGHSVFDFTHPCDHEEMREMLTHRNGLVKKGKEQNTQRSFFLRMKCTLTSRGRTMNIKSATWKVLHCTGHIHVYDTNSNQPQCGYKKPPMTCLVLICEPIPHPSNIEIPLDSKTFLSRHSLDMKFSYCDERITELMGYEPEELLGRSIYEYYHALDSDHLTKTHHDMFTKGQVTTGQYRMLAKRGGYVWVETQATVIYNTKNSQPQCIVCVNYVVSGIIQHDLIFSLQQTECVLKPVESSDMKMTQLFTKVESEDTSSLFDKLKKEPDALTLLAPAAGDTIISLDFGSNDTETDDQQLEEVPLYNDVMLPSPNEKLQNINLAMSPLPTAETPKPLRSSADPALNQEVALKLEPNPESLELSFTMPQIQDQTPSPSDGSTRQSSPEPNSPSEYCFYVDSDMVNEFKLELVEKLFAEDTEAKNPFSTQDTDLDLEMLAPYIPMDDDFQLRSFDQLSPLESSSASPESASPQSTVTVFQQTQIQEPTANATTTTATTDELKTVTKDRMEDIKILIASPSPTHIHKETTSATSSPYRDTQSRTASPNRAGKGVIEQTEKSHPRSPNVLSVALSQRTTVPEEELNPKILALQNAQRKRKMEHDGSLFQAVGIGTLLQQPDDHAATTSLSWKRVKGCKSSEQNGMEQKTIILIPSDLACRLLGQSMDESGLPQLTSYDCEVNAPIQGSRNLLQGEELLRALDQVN
Sequence of Hepatocyte nuclear factor 6 (Homo sapiens) (Q9UBC0 whole entry, looked up): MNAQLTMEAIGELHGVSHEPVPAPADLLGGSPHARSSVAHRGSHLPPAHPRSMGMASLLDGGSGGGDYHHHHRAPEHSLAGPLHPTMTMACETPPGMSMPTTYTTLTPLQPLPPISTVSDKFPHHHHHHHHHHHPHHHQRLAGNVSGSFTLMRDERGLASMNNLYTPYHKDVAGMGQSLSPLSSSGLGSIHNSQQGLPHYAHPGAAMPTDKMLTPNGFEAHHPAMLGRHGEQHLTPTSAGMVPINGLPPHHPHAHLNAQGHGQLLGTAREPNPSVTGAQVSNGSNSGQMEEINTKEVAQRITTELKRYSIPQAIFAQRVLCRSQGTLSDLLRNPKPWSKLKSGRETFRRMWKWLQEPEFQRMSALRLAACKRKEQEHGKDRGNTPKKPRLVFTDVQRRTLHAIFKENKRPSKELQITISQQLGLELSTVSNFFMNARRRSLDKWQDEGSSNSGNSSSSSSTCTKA

For `COc1cc(OC)nc(Sc2cccc(Cl)c2C(=O)O)n1`, the compound was called inactive in assay [1], in [2], in assay [3], in [4], in assay [5] and in assay [6]. Further, the outcome in assay [7], in assay [8] and in assay [9] was inactive.
As to `CCC(=O)Nc1ccc(Cl)c(Cl)c1`, the outcome in [10], in assay [2], in [3], in assay [4], in assay [5] and in assay [6] was inactive. The call in [7] and in [8] was inactive.
With `CCCCOC(=O)c1ccccc1C(=O)O`, the outcome in assay [10], in assay [2], in [3], in assay [4], in assay [5] and in assay [6] was inactive. Also, the compound was called inactive in assay [7], in [8] and in assay [9].
In the case of `C[N+]1(C)CCCCC1`, the call in assay [2], in assay [3], in assay [4], in assay [5], in assay [6] and in [7] was inactive. In addition, in assay [8], the result was inactive.
As to `CCCCOC(=O)[C@@H](C)Oc1ccc(Oc2ccc(C#N)cc2F)cc1`, the result in [1], in assay [2], in [4], in [5], in assay [6] and in assay [7] was inactive. The outcome in assay [8] and in assay [9] was inactive.
Take `Cc1cc(C2CC2)nc(Nc2ccccc2)n1`: the AC50 in [10] is 81 µM (active); in [4], 50 µM (active); in [7], 74.7 µM (active); in assay [8] it was 50 µM (active). Also, the call in assay [2], in assay [3], in [5] and in assay [6] was inactive.
With `O=c1ccc(=O)[nH][nH]1`, the call in assay [10], in [2], in assay [3], in [4], in assay [5] and in [6] was inactive. Further, the compound was called inactive in assay [7].
With `CC1=NNC(=O)N(/N=C/c2cccnc2)C1`, the outcome in assay [10], in assay [2], in [3], in [4], in assay [5] and in assay [6] was inactive. In assay [7], the outcome was inactive.
Consider `CC[C@H](C)[C@H]1O[C@]2(C=C[C@@H]1C)C[C@@H]1C[C@@H](C/C=C(\C)[C@@H](O[C@H]3C[C@H](OC)[C@@H](O[C@H]4C[C@H](OC)[C@@H](NC)[C@H](C)O4)[C@H](C)O3)[C@@H](C)/C=C/C=C3\CO[C@@H]4[C@H](O)C(C)=C[C@@H](C(=O)O1)[C@]34O)O2`, for which the outcome in assay [2], in assay [3], in assay [4], in [5], in assay [7] and in assay [8] was inactive. The outcome in [9] was inactive.
On to `CCOP(=O)(SC(C)CC)N1CCSC1=O` (stereo not given), for which the compound was classed as inactive in assay [10], in [2], in assay [3], in assay [4], in assay [5] and in assay [6]. The call in assay [7] and in assay [8] was inactive.
As to `CN(C)C(=O)Nc1cccc(C(F)(F)F)c1`, the outcome in assay [2], in [4], in assay [5], in assay [6], in assay [7] and in [8] was inactive. For the same compound, the compound was called inactive in assay [9].
For the compound `Cc1ccn2nc(S(=O)(=O)Nc3c(F)cccc3F)nc2n1`, the result in assay [10], in [2], in assay [4], in assay [5], in assay [6] and in assay [7] was inactive. For the same compound, the outcome in assay [8] and in [9] was inactive.
In the case of `CCOP(=S)(OCC)SCCSCC`, the results for the concentration at half-maximal activity (AC50) in assay [1] and in [8] were 15.4 µM (active) and 30.5 µM (active), respectively. Also, the outcome in assay [2], in assay [4], in assay [5], in assay [6], in [7] and in assay [9] was inactive.
In the case of `CCOP(=O)(OCC)Oc1cc(C)nc(C(C)C)n1`, the result in [1], in [2], in assay [4], in [5], in assay [6] and in [7] was inactive. The outcome in assay [9] was inactive.
Take `CC(Oc1cccc(Cl)c1)C(=O)O` (stereo not given): the compound was called inactive in assay [1], in [2], in assay [4], in assay [5], in [6] and in assay [7]. Further, the outcome in assay [8] and in assay [9] was inactive.
Regarding `CC1(C(=O)Nc2ccc(O)c(Cl)c2Cl)CCCCC1`, the outcome in [2], in assay [4], in [5], in assay [6] and in assay [9] was inactive. Also, the AC50 in assay [7] is 50 µM (active); in assay [8], 5.86 µM (active).
As to `C[Si](Cn1cncn1)(c1ccc(F)cc1)c1ccc(F)cc1`, the AC50 in assay [2] is 35.4 µM (active); in [4], 50 µM (active); in assay [6], 85.6 µM (active); in assay [7], 63.2 µM (active); in assay [9], 67.8 µM (active). Also, the compound was classed as inactive in assay [5].
Consider `CCOP(=O)(NC(C)C)Oc1ccc(SC)c(C)c1` (stereo not given), for which the outcome in [1], in [2], in assay [4], in assay [5] and in [7] was inactive. In addition, in assay [8], the concentration at half-maximal activity (AC50) was 16.2 µM (active).
